Structures are written as SMILES. Where “and” joins values, the source holds several entries; their conditions need not be identical. Equal values may be shown once. The campaign covered roughly 340,000 compounds. About 5,100 (1.5%) were called active. Many of the other results were omitted from the sample, so actives are more common in it than they were. A number with no mark means an inactive call.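 How the source made its calls: active means mean Tm shift, scaled 0 neutral to 100 positive control, at about 1.3% or above, every replicate too (limit read from the data); inconclusive means no clear call, values can overlap the other calls; inactive means the rest.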

For this assay, the target named is Fibroblast growth factor 22 (Homo sapiens) (UniProt Q9HCT0). The assay can be described thus: binders of human FGF22 protein, primary screen, FGF22 synaptogenesis inhibitor project, biophysical, thermal shift, single point (AID 651658). Conditions: recombinant FGF22 thermal shift, SYPRO orange fluorescence; at 9.99 µM; stronger effect = higher value; percent of sucrose octasulfate shift, DMSO zero.
Fibroblast growth factor 22 (Homo sapiens), sequence (Q9HCT0 whole entry, looked up): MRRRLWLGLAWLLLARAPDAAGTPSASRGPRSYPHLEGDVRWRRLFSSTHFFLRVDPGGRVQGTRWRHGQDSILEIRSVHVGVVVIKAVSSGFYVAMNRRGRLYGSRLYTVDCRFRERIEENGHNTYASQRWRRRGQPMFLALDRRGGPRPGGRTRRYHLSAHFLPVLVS
As for `O=C(Nc1cc(F)ccc1F)N1C[C@H]2[C@@H](c3ccccc31)[C@@H](CO)N2C(=O)c1ccccc1`, the activity (Tm shift, normalised) was 0.029%.
The value for `O=C1C[C@@](C(=O)NCC(F)(F)F)(c2ccc([N+](=O)[O-])cc2)[C@@H](c2ccc(CO)cc2I)N1C1CCCCC1` was 0.18%.
As for `COc1cccc(CNC(=O)C[C@H]2CC[C@@H](NC(=O)C3CCC3)[C@@H](CO)O2)c1`, the figure is -0.144%; as for `Cc1ccc(S(=O)(=O)N[C@@H]2CC[C@@H](CCn3cc(C4CC4)nn3)O[C@@H]2CO)cc1`, -0.331%.
The value for `Cc1cccc(-c2ccc([C@@H]3[C@H](CO)N4CCCCN(C(=O)c5ccc6c(c5)OCO6)C[C@@H]34)cc2)c1` was -0.344%; that for `COc1cc(C(=S)NCc2ccccc2)cc(Br)c1O` was 44.4% (active); that for `C[C@@H]1CCCCO[C@@H](CN(C)Cc2ccc(C(=O)O)cc2)[C@H](C)CN([C@@H](C)CO)C(=O)c2cc(NC(=O)Nc3ccc(C(F)(F)F)cc3)ccc2O1` was -0.357%.
Consider `C[C@@H]1CN([C@H](C)CO)C(=O)c2cc(NC(=O)C3CCCCC3)ccc2O[C@H]1CN(C)C(=O)Nc1ccccc1`, for which the activity (Tm shift, normalised) is -0.036%.
The value for `C[C@H](CO)N1C[C@H](C)[C@H](CN(C)C(=O)NC2CCCCC2)Oc2c(NC(=O)c3nc4ccccc4s3)cccc2C1=O` was -0.035%; that for `C[C@@H]1CN([C@H](C)CO)C(=O)c2cc(C3=CCCC3)cnc2O[C@@H]1CN(C)C(=O)Nc1ccc(F)cc1` was -0.106%; that for `CN1C(=O)c2cccc3c(N)ccc(c23)C1=O` was 28.3% (active).
The value for `COC(=O)c1cc(OCC(=O)NC2CCCc3ccccc32)cc(C(=O)OC)c1` (configuration not stated) was 0.172%; that for `C[C@@H]1CN([C@H](C)CO)C(=O)c2cc(NS(=O)(=O)c3ccccc3)ccc2O[C@@H](C)CCCCO[C@H]1CN(C)C(=O)C1CCCCC1` was -0.338%; that for `O=C(NCCc1ccc(F)cc1)c1n[nH]c2ccccc12` was 43.3% (active).
As for `Cc1cc(C)cc(NC(=O)CN2C(=O)c3ccccc3C2=O)c1`, the figure is -0.094%.
With `COc1ccc(Cc2nnc(SCC(=O)c3cccc([N+](=O)[O-])c3)n2C)cc1`, the activity (Tm shift, normalised) is 0.217%.
As for `Cc1cc(C)c(-c2c(O)c3ccccc3n(C)c2=O)c(C)c1`, the figure is -0.131%; as for `COc1ccccc1S(=O)(=O)N(C)C[C@H]1Oc2cc(C#CCC3CCCC3)ccc2S(=O)(=O)N([C@@H](C)CO)C[C@H]1C`, 0.195%; as for `CCc1cc(-c2n[nH]c(=S)n2CC(C)C)cs1`, -0.833%.
As for `Cc1ccc(OCCCC(=O)Nc2ccc(S(=O)(=O)Nc3cc(C)nc(C)n3)cc2)cc1`, the figure is -0.115%.
As for `O=C(COC(=O)c1cc(-c2cccs2)nn1-c1ccccc1)Nc1cc([N+](=O)[O-])ccc1Cl`, the figure is 43.8% (active).
For `COCC(=O)N1CC2(CN(C(=O)c3cccnc3)C2)c2c([nH]c3cc(OC)ccc23)[C@H]1CO`, the activity (Tm shift, normalised) was -0.173%.
The value for `CC(NC(=O)Nc1ccc2c(c1)OCO2)c1ccncc1` (configuration not stated) was 0.039%; that for `COc1ccc(C2=NN(C(=O)c3ccccc3C(=O)O)C(c3ccccc3O)C2)cc1` (configuration not stated) was -0.24%.
As for `CC(=O)N1c2ccc(S(=O)(=O)N3CCC(C(=O)NCc4ccc(F)cc4)CC3)cc2CC1C` (configuration not stated), the figure is 1.48% (active); as for `COc1ccccc1C#Cc1cnc2c(c1)C(=O)N([C@@H](C)CO)C[C@@H](C)[C@@H](CN(C)C(=O)CN(C)C)O2`, -0.154%.
The value for `Cc1nn(-c2ccccc2)c(C)c1NC(=O)COC(=O)c1cc(Cl)ccc1O` was -0.058%; that for `C[C@H](CO)N1C[C@H](C)[C@H](CN(C)C(=O)NC2CCCCC2)Oc2c(NC(=O)C3CC3)cccc2C1=O` was -0.273%.
Turning to `COc1cccc(C(=O)NNS(=O)(=O)c2ccc(F)cc2)c1`, the activity (Tm shift, normalised) is 0.083%.
The value for `C[C@@H]1CN([C@H](C)CO)C(=O)c2cc(NC(=O)Nc3ccc(C(F)(F)F)cc3)ccc2O[C@@H](C)CCCCO[C@@H]1CN(C)Cc1ccc(C(F)(F)F)cc1` was 0.296%.
The value for `COc1cccc(C(=O)CC(=O)C(=O)Nc2ccc([N+](=O)[O-])cc2C)c1` was -0.246%.
The value for `CC(C)C(C(=O)NCc1ccco1)N(CC1CCCO1)C(=O)CNS(=O)(=O)c1ccc(F)cc1` (configuration not stated) was -0.278%; that for `O=C(N/N=C/c1c[nH]c2ccccc12)c1cc2ccccc2o1` was 2.21% (active); that for `O=C(Nc1ccccc1)Nc1nnc(COc2ccccc2F)s1` was 0.184%.
For `O=C(OCc1cc(=O)n2ccsc2n1)C1(c2ccc(Cl)cc2)CC1`, the activity (Tm shift, normalised) was 0.39%.
As for `CN(C)c1ccc(/C=N/Nc2cc(N3CCOCC3)nc(N3CCOCC3)n2)cc1`, the figure is 43.5% (active); as for `CC(C)NC(=S)N1CCN(S(C)(=O)=O)CC1`, -0.113%.
The value for `CO[C@@H]1CN(C)C(=O)c2ccc(NC(=O)C3CCC3)cc2OC[C@H](C)NC[C@H]1C` was -0.059%.
The value for `COc1ccc(S(=O)(=O)Nc2ccc3c(c2)C(=O)N([C@@H](C)CO)C[C@H](C)[C@@H](CN(C)C(=O)Nc2ccc4c(c2)OCO4)OCCCC[C@@H](C)O3)cc1` was 0.801%.
Regarding `CC(=O)c1c(-c2ccccc2)c2ccccc2[nH]c1=O`, the activity (Tm shift, normalised) was 43.2% (active).
As for `O=C(N[C@H]1CC[C@@H](CCNS(=O)(=O)c2ccc(F)cc2)O[C@@H]1CO)c1ccccn1`, the figure is 0.123%; as for `CCC(O)CNc1nc(-n2nc(C)cc2C)nc2sc3c(c12)CC(C)(C)OC3` (configuration not stated), -0.058%; as for `CSc1ccc(CN(C)CC(=O)NCc2ccc(F)cc2)cc1`, 0.292%.
As for `CNC(=O)C[C@H]1CC[C@H]2[C@H](COc3ccc(NC(=O)c4cccc(F)c4)cc3C(=O)N2C)O1`, the figure is -0.14% and 0.048%.
As for `CCCC1(C(=O)OC)NC(c2ccco2)C2C(=O)N(C)C(=O)C21` (configuration not stated), the figure is 43.8% (active); as for `COc1ccc(COCC(O)CN2CCC(C(N)=O)CC2)cc1` (configuration not stated), -0.009%.
Consider `C[C@H](NC(=O)C[C@H]1CC[C@H]2[C@@H](COC[C@H](O)CN2C(=O)Nc2cccc(Cl)c2)O1)c1ccccc1`, for which the activity (Tm shift, normalised) is 0.797%.
The value for `COc1ccc(NC(=O)O[C@@H](c2ccc(OCCO)cc2)[C@@H](C)CCO)cc1` was -1.48%; that for `Cc1ccc(-c2ccc3c(c2)O[C@H](CN(C)C(=O)CC2CC2)[C@@H](C)CN([C@H](C)CO)S3(=O)=O)cc1` was -0.566%; that for `COc1cccc(NC(=O)c2nn(-c3ccc(OC)cc3OC)c(=O)c3ccccc23)c1` was 43.4% (active).
As for `O=C(C[C@@H]1C=C[C@H](NC(=O)CN2CCOCC2)[C@@H](CO)O1)NC1CCC1`, the figure is 0.045%; as for `O=C(CC(=O)c1cccnc1)c1ccccc1`, -0.031%.
The value for `O=c1c2c3c(sc2n(CCN2CCCC2)c(=O)n1Cc1ccccc1)CCCCC3` was -0.07%.
For `CC(=O)N1[C@@H](CO)[C@H](c2ccccc2)[C@@H]1CN(C)C(=O)CN1CCOCC1`, the activity (Tm shift, normalised) is 0.01%.
As for `CC(=O)NC[C@H]1[C@H](c2ccccc2)[C@@H](CO)N1C(=O)Cc1cccnc1`, the figure is -0.409%.
As to `O=C(Nc1ccccc1F)N1C[C@H]2[C@@H](c3ccccc31)[C@H](CO)N2C(=O)c1ccccn1`, the activity (Tm shift, normalised) was -1.13%.
As for `O=C(O)CCC(=O)N(Cc1ccccc1)Cc1ccccc1`, the figure is -0.007%.
The value for `Cc1ccc(NC(=O)CSc2nnc(CNC(=O)c3ccccc3F)o2)cc1` was 44% (active).
The value for `COc1ccc(NC(=O)N(C)C[C@@H]2Oc3ccc(NS(=O)(=O)c4ccc(Cl)cc4)cc3C(=O)N([C@H](C)CO)C[C@@H]2C)cc1` was 0.119%; that for `Cn1c2c(c(=O)n(C)c1=O)C(c1cccc(F)c1)C(C#N)=C(N)O2` (configuration not stated) was -0.167%.
As for `COc1cc(OC)cc(-c2nnc(N(C)C(=O)c3ccncc3)s2)c1`, the activity (Tm shift, normalised) was -0.259%.
As for `CC(=O)NC[C@@H]1[C@@H](c2ccccc2)[C@@H](CO)N1C(=O)Cc1cccnc1`, the figure is 1.29% (active); as for `Cc1ccc(S(=O)(=O)N(C)C[C@@H]2Oc3ccc(NC(=O)c4ccncc4)cc3CC(=O)N([C@H](C)CO)C[C@H]2C)cc1`, -0.013%.
As for `COC(=O)C1=C(N)Oc2c(oc(CO)cc2=O)C1c1c(F)cccc1Cl` (configuration not stated), the figure is 43.6% (active).
The value for `O=C(C[C@H]1C[C@@H]2c3cc(NC(=O)c4ccc5c(c4)OCO5)ccc3O[C@@H]2[C@@H](CO)O1)NCc1cccnc1` was -0.297%; that for `C[C@@H]1CN([C@H](C)CO)C(=O)c2cc(NC(=O)Cn3cnnn3)ccc2O[C@@H]1CN(C)C(=O)Nc1ccc2c(c1)OCO2` was 0.191%.
Regarding `Cc1ccccc1NC(=O)Cc1nc(COC(=O)CNC(=O)c2ccc(Cl)cc2Cl)cs1`, the activity (Tm shift, normalised) is 0.003%.

The values are drawn from PubChem BioAssay AID651658 (Broad Institute, 2012).
